PINK1 expr mod: changes PINK1 expression. Potency, µM (doses to about 76.6 µM), actives largely listed as activators. AID 624263. PINK1 immunofluorescence, high-content cytometry, 24 h. 410,000 tested, 0.2% active; active = well fitted activation curve with a large enough effect; inconclusive = small, poorly fitted or top-dose-only effect; cell line not stated here; also: nearly all actives have a fitted effect of over 65% in size
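PINK1 protein, normally rapidly degraded, was detected by immunofluorescence after 24 hour compound treatment of a stable cell line. Titration data (5 concentrations) came from laser-scanning cytometry, with CCCP-treated wells as controls.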
SW480 rereplic: DNA re-replication induction in SW480 cells | SW480 DNA re-replication, Hoechst DNA content imaging, 48 h | 340,000 tested, 1.8% active | Potency, µM (titrated, usually from 46.1 µM), hits mostly activators; also: nearly all actives have a fitted effect of over 55% in size
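Image-based DNA-content assay: after two days of treatment, nuclei were labelled with the DNA dye Hoechst and imaged, and hits were compounds raising the count of nuclei showing high fluorescence intensity.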
MCF10A rereplic: induces DNA re-replication in MCF 10a normal breast cells; MCF 10A DNA re-replication, Hoechst nuclear intensity, 48 h; Potency, µM (top dose mostly 46.1 µM), most hits filed as activators; 350,000 tested, 2.9% active; AID 624296; also: nearly all actives have a fitted effect of over 50% in size
ATXN2 expr inh: reduces ATXN2 reporter expression in HEK-293 cells. HEK-293 ATXN2-luciferase reporter, luminescence, 24 h. Potency, µM (top dose mostly 57 µM), actives largely listed as inhibitors. 360,000 tested, 0.72% active. AID 1745845; also: nearly all actives have a fitted effect of over 55% in size
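ATXN2-luciferase reporter cells (luciferase flanked by upstream and downstream ATXN2 gene portions) were treated 24 h at 37 °C with compounds at up to 57 uM. SteadyGlo luminescence gave expression; GF-AFC fluorescence gave viability.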
IL-1B inflam inh: blocks inflammasome-driven IL-1 beta release; activity change, % at 57.5 µM; THP-1 LPS/ATP IL-1B secretion, AlphaLISA, 16 h; hits give low values; 360,000 tested, 4.7% active; AID 743279; in the data active = activity change below about -50%; inconclusive = mostly about -30% to -49%
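Secreted IL-1B measured by AlphaLISA bead assay after 16 h compound exposure of THP-1 cells; compounds (final up to 57.5 uM) added 1 h before LPS (250 ng/mL) and ATP (1.25 mM) stimulation; lower signal means less secretion.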
ATXN viability: reduces viability in counter-screen for ATXN expression inhibitors. S2 cells (HEK-293 line with an ATXN2-luciferase reporter) viability, CellTiter-Fluor protease fluorescence, 24 h. Potency, µM (doses to about 56.7 µM), most hits filed as cytotoxic. 400,000 tested, 0.49% active; also: nearly all actives have a fitted effect of over 40% in size
Hits are given with their value; ! = a repeat was not active. Rows were chosen to be rich in hits. Some 7.1% of all compounds tested hit in one or more screens of this group. Unless noted, calls follow the shape of the dose curve; as a rule, active = well fitted curve in the direction sought with a large enough effect; inconclusive = small, poorly fitted or top-dose-only effect, or another doubt; inactive = no such curve, though single readings can be large; an effect the other way counts as inactive or inconclusive.

Screening NC1=NC(=O)/C(=C\c2cc([N+](=O)[O-])ccc2Cl)S1 returned PINK1 expr mod inactive, SW480 rereplic 0.46µM, MCF10A rereplic inactive, IL-1B inflam inh inactive and ATXN viability inconclusive.
For C=CCn1c[n+](CC(=O)c2ccc(Br)s2)c2ccccc21 the results were PINK1 expr mod inactive, SW480 rereplic inactive, MCF10A rereplic inactive, ATXN2 expr inh inactive, IL-1B inflam inh -65.4 and ATXN viability inactive.
`CCc1cnc2ccccc2c1/C=C/c1ccc(N(C)C)cc1` gave PINK1 expr mod inactive.
CC(=O)Nc1ccc(-n2c(=O)c3ccccc3c3ccccc3c2=O)cc1 was read as PINK1 expr mod inactive, SW480 rereplic inconclusive, MCF10A rereplic inconclusive, ATXN2 expr inh inactive, IL-1B inflam inh inactive and ATXN viability inactive.
For CN(C)CCCN(C(=O)c1ccc(S(=O)(=O)N(C)C)cc1)c1nc2cc3c(cc2s1)OCO3 the results were PINK1 expr mod inactive, SW480 rereplic inactive, MCF10A rereplic inactive, ATXN2 expr inh inactive, IL-1B inflam inh inactive and ATXN viability inactive.
COc1ccccc1NC(=S)N(Cc1ccccc1)Cc1cccs1 was read as PINK1 expr mod inactive, SW480 rereplic inactive, MCF10A rereplic inactive, ATXN2 expr inh inactive, IL-1B inflam inh inactive and ATXN viability inactive.
Screening CCc1ccc(OCCOCC(O)CN2CCN(Cc3ccc(Cl)cc3)CC2)cc1 (stereo unspecified) returned PINK1 expr mod inactive, SW480 rereplic inconclusive, MCF10A rereplic 14.6µM, ATXN2 expr inh inactive, IL-1B inflam inh -52.9 and ATXN viability inactive.
For CC(C)Cn1cnc2c(N)nc3ccccc3c21 the results were PINK1 expr mod inactive, SW480 rereplic 0.58µM!, MCF10A rereplic inconclusive, ATXN2 expr inh 22µM!, IL-1B inflam inh inactive and ATXN viability inactive.
Screening Cc1ccc(CNC(=O)C2CCN(c3nc4ccccc4n(C)c3=O)CC2)cc1 returned PINK1 expr mod inactive, ATXN2 expr inh inactive and ATXN viability inactive.
CC(c1ccccc1)c1nnc(NC(=O)c2ccc3c(c2)OCO3)s1 (stereo unspecified) was read as PINK1 expr mod inactive, SW480 rereplic 14.6µM, MCF10A rereplic inconclusive, IL-1B inflam inh inactive and ATXN viability inactive.
`O=C(Nc1ccc(F)cc1C(F)(F)F)C1CCN(c2ncccn2)CC1` gave PINK1 expr mod inactive, ATXN2 expr inh inactive and ATXN viability inactive.
Screening O=C(N/N=C/c1ccc(Cl)cc1)c1cc(-c2cccnc2)nc2ccccc12 returned PINK1 expr mod inactive, SW480 rereplic 4.1µM, MCF10A rereplic inconclusive, ATXN2 expr inh inactive, IL-1B inflam inh inactive and ATXN viability inactive.
COc1ccc(CNC(=O)CCC2N=C3c4ccccc4N=C(SCC(=O)NCCc4ccc(OC)c(OC)c4)N3C2=O)cc1 (stereo unspecified) was read as PINK1 expr mod inactive, ATXN2 expr inh inactive and ATXN viability inconclusive.
For Cc1ccc(O)c(NC(=O)c2cc([N+](=O)[O-])ccc2Cl)c1 the results were PINK1 expr mod inactive, SW480 rereplic inactive, MCF10A rereplic inconclusive, ATXN2 expr inh inactive, IL-1B inflam inh -97.3 and ATXN viability inactive.
COc1ccc(C(=O)CCC(=O)Nc2cc(C)ccc2C)cc1 was read as PINK1 expr mod inactive, ATXN2 expr inh inactive and ATXN viability inactive.
`O=C(Nc1ncc([N+](=O)[O-])s1)c1ccc2c(c1)OCO2` gave PINK1 expr mod inconclusive, SW480 rereplic inactive, MCF10A rereplic inactive, ATXN2 expr inh 2.2µM, IL-1B inflam inh inactive and ATXN viability inconclusive.
